According to PubChem BioAssay (NCATS):
Values joined by “and” are separate entries in the source; they are usually repeats but may differ in a detail not shown here. Equal values may be shown once. A number with no mark means an inactive call. Records with an inconclusive call do not appear. Entries that show only a call come without a potency. Active and inactive are the calls of the source. Unless noted, the call rests on the fitted dose curve; in most records, active means well fitted curve in the direction sought with a large enough effect; inconclusive means small, poorly fitted or top-dose-only effect, or another doubt; inactive means no such curve, though single readings can be large; an effect the other way counts as inactive or inconclusive.

Experiments:
[1] = qHTS assay for small molecule agonists of the antioxidant response element (ARE) signaling pathway (AID 651741; active means well fitted activation curve with a large enough effect in the signal ratio; the % refers to the signal ratio; further: potency means the concentration at half of the fitted maximal effect)
How it was run: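 HepG2 ARE-bla cells plated at 2,000 cells/well and incubated 5 h at 37 C/5% CO2 received 23 nL compound in DMSO. After 16 h at 37 C, LiveBLAzer B/G FRET substrate was applied for 2 h at room temperature and fluorescence read.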

[2] = qHTS assay for small molecule activators of the p53 signaling pathway (AID 651743; active means well fitted activation curve with a large enough effect in the signal ratio, not every such curve was filed as active; the % refers to the signal ratio; further: series mostly up to about 92 µM); settings: HCT-116 p53RE-bla, beta-lactamase FRET ratio, 16 h; activation: stronger effect = higher value
How it was run: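 HCT-116 p53RE-bla, 4,000 cells/well; 5 h settle; cpd/DMSO 16 h, 37 C; LiveBLAzer B/G 2 h RT; fluorescence intensity.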

[3] = qHTS assay for small molecule activators of the nuclear factor-kappa B (NF-kB) signaling pathway (AID 651749; active means well fitted activation curve with a large enough effect in the signal ratio; the % refers to the signal ratio; further: series mostly up to about 77 µM); settings: NF-kB-bla ME-180 cells, beta-lactamase FRET ratio, 16 h; stronger effect = higher value
How it was run: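 Incubation lasted 16 hr at 37C in 5% CO2 after 23 nL compound addition to ME-180 NF-kB-bla cells. Activation appears as beta-lactamase-mediated FRET loss.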

[4] = qHTS assay for small molecule disruptors of the mitochondrial membrane potential - 5 hr assay (AID 651755; calls by dose curve; further: nearly all actives have a fitted effect of over 40% in size; further: potency means the concentration at half of the fitted maximal effect)
How it was run: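 HepG2 cells (2,000/well), attached overnight, exposed to compound 5 hr at 37C, then Mito-MPS dye 30 min. Fluorescence read for monomers (490/535 nm) and aggregates (540/590 nm).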

[5] = biological target: Tumor necrosis factor (Homo sapiens) (UniProt P01375); assay: qHTS assay to identify small molecules that stimulate Tumor Necrosis Factor-alpha (TNF-alpha) secretion (AID 651757; active means well fitted curve in the direction sought with a large enough effect in the signal ratio; the % refers to the signal ratio)
Chain of Tumor necrosis factor (Homo sapiens) (P01375 whole entry, looked up): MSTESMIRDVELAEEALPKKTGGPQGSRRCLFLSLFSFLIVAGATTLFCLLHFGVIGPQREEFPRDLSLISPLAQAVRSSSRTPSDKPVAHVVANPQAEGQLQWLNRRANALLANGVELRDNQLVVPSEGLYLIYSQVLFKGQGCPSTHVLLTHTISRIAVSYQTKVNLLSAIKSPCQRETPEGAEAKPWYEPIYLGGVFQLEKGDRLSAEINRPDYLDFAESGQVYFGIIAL
How it was run: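 THP-1 cells were exposed to compounds for 17 hrs at 37 C, after which secreted TNF-alpha was measured by homogeneous HTRF (TR-FRET) using cryptate- and XL665-labeled anti-TNF-alpha antibodies, read after 3 hr at room temperature.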

[6] = qHTS assay to identify small molecules that stimulate interleukin-8 (IL-8) secretion (AID 651758; active means well fitted activation curve with a large enough effect in the signal ratio; the % refers to the signal ratio)
How it was run: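 THP-1 cells (2000/well) exposed to compound 16 h at 37 C; secreted IL-8 then detected by HTRF with cryptate- and XL665-labelled anti-IL-8 antibody pair after 1-3 h at room temperature.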

[7] = biological target: Peroxisome proliferator-activated receptor alpha (Homo sapiens) (UniProt Q07869); assay: qHTS assay for small molecule agonists of the peroxisome proliferator-activated receptor alpha (PPARalpha) signaling pathway (AID 651778); settings: PathHunter PPARalpha complementation, chemiluminescence, 6 h; stronger effect = higher value
Chain of Peroxisome proliferator-activated receptor alpha (Homo sapiens) (Q07869 whole entry, looked up, the tested form may be a part): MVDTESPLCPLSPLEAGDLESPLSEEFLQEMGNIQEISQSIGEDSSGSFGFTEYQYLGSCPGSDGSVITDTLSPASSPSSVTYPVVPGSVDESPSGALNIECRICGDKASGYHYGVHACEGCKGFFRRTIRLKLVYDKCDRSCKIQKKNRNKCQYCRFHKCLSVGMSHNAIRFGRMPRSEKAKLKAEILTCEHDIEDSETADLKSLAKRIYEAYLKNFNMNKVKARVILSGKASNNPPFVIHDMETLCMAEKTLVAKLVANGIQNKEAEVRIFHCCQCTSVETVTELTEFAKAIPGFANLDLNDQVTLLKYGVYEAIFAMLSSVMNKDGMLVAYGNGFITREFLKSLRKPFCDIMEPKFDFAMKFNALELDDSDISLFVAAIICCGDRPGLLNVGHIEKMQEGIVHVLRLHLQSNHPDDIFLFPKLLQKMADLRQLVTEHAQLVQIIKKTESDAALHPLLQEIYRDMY
How it was run: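 Enzyme-fragment complementation assay in which ligand-bound PPARalpha translocates and forms an active enzyme that generates chemiluminescence. Cells were plated overnight, exposed to compound for 6 hr at 37 C, and then given detection reagent for 60 min at room temperature.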

[8] = biological target: Nuclear receptor ROR-gamma (Homo sapiens) (UniProt P51449); assay: qHTS assay for small molecule antagonists of the retinoid-related orphan receptor gamma (ROR-gamma) signaling pathway (AID 651802); further: series mostly up to about 92 µM; nearly all actives have a fitted effect of over 60% in size
Chain of Nuclear receptor ROR-gamma (Homo sapiens) (P51449 whole entry, looked up): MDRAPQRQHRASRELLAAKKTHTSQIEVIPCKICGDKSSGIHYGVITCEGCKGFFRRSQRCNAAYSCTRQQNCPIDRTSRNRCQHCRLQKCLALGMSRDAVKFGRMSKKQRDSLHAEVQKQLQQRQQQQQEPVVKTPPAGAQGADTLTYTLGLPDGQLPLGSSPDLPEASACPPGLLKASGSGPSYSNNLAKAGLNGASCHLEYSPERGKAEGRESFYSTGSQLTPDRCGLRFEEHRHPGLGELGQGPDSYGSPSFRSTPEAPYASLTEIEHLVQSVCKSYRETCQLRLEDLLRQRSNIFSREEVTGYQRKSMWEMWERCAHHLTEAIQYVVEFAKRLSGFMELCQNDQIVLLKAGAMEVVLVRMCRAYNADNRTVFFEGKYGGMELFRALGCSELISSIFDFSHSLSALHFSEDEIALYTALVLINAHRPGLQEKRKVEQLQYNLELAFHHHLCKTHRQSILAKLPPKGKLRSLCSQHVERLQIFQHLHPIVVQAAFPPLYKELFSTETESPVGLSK
How it was run: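 CHO cells carrying TET-inducible ROR-gamma and an ROR response element–luciferase reporter were exposed to compound, then induced with doxycycline. After 16hr at 37C, luminescence was read; lower signal indicates antagonism.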

[9] = qHTS assay for small molecule agonists of the antioxidant response element (ARE) signaling pathway measured by Nrf2-dependant transcriptional activity (AID 720636; active means well fitted curve in the direction sought with a large enough effect in the repeat runs; an effect the other way counts as inactive or inconclusive;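 further: HepG2 cells with an ARE-driven luciferase reporter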)
How it was run: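 Cells: ARE-luc HepG2 with Nrf2-responsive luciferase. Medium contained 1% dialyzed FBS. Compound exposure lasted 16 hr at 37 C and 5% CO2, followed by ONE-Glo luciferase detection.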

[10] = qHTS assay for small molecule antagonists of the retinoid-related orphan receptor gamma (ROR-gamma) signaling pathway - cell viability counter screen (AID 720652; active means well fitted curve in the direction sought with a large enough effect in the repeat runs; an effect the other way counts as inactive or inconclusive;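 further: series mostly up to about 92 µM; compound exposure lasted 16 hr before ATP read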)
How it was run: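 Counter screen in CHO cells carrying TET-inducible ROR-gamma and an ROR response element-luciferase reporter; cells plated 5 hr, compound pinned, doxycycline added, then 16 hr at 37 C. Viability read as intracellular ATP by CellTiter-Glo luminescence.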

[11] = qHTS assay for small molecule agonists of the antioxidant response element (ARE) signaling pathway measured by Nrf2-dependant transcriptional activity - cell viability counter screen (AID 720653; active means well fitted curve in the direction sought with a large enough effect in the repeat runs; an effect the other way counts as inactive or inconclusive); settings: ARE-bla HepG2 viability, CellTiter-Glo ATP luminescence, 16 h; stronger effect = lower value
How it was run: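 ARE-bla HepG2 cells treated with compounds for 16 h at 37C; this counter screen measures viability as intracellular ATP by CellTiter-Glo luminescence after 30 min at room temperature.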

[12] = qHTS assay for environmental chemicals that activate the Aryl hydrocarbon Receptor (AhR) signaling pathway (AID 651777); settings: 1A2-DRE human hepatoma cells, luciferase, 24 h; stronger effect = higher value; further: nearly all actives have a fitted effect of over 15% in size
How it was run: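 1A2-DRE human hepatoma reporter line; 1,200 cells/well; cmpd or DMSO 24 h, 37 C/5% CO2; One-Glo 30 min RT; luciferase lum.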

[13] = qHTS assay for small molecule disruptors of the mitochondrial membrane potential - 1 hr assay (AID 651754; calls by dose curve; further: nearly all actives have a fitted effect of over 35% in size; further: potency means the concentration at half of the fitted maximal effect)
How it was run: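 HepG2 cells, attached overnight at 37C, were exposed to compound or DMSO vehicle for 1 hr at 37C, 5% CO2, then stained with Mito-MPS dye for 30 min. Red aggregate versus green monomer fluorescence reports membrane potential.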

[14] = biological target: Arylsulfatase A (Homo sapiens) (UniProt P15289); assay: qHTS screen for enhancers of Arylsulfatase A (ASA1): LOPAC Validation Assay (AID 720538); settings: outcome: dose series up to 57.5 µM
Chain of Arylsulfatase A (Homo sapiens) (P15289 whole entry, looked up): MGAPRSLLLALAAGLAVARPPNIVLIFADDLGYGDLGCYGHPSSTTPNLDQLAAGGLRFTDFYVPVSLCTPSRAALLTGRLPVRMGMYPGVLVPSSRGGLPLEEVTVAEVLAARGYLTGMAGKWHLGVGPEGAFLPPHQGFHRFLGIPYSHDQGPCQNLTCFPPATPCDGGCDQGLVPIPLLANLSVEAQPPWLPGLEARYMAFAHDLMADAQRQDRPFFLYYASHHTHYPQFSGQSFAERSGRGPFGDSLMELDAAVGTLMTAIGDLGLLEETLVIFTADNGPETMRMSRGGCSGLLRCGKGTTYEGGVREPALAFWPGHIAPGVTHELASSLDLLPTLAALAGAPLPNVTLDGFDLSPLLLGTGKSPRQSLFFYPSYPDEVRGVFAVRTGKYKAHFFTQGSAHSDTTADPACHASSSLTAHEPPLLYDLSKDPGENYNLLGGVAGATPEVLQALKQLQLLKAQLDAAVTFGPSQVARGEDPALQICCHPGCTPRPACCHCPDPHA
How it was run: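 Enhancer assay in patient-derived MLD fibroblasts carrying ASA-I179S: 48 h compound exposure at 37 C, then 14 h room-temperature pNCS turnover (0.5 mM final) in lysis buffer. Read by fluorescence at 525/598 nm after NaOH stop.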

[15] = qHTS for compounds that reverse cellular toxicity of Amyloid beta (A-beta) peptide in yeast: LOPAC Validation Assay (AID 720559)
How it was run: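 Rescue of A-beta toxicity was scored as yeast growth by 600 nm absorbance after 48 hr at 30 C with compound. Normalization used DMSO (negative) and equimolar ferric chloride plus clioquinol (positive).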

[16] = qHTS for Activators of Parkin Expression: LOPAC Validation Assay (NLuc Reporter) (AID 720572)
How it was run: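 Neuronal cells with a Parkin promoter-driven FLuc/NLuc coincidence reporter were treated 24 h at 37 C in 7-point dose response (LOPAC). NLuc luminescence read after FLuc; signals normalized to DMSO and positive control (100%).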

[17] = qHTS for Activators of Parkin Expression: LOPAC Validation Assay (FLuc Reporter) (AID 720573)
How it was run: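 FLuc signal from Parkin-promoter coincidence reporter neuronal cells, normalized to DMSO and positive control (100%). Cells (1,500/well) pre-incubated 24 h, then exposed to LOPAC compounds in 7-point dose response for 24 h at 37 C, 5% CO2.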

[18] = biological target: Tyrosine-protein kinase Yes (Homo sapiens) (UniProt P07947); assay: qHTS for small molecule inhibitors of Yes1 kinase: Primary Screen (AID 686947); further: nearly all actives have a fitted effect of over 60% in size
Chain of Tyrosine-protein kinase Yes (Homo sapiens) (P07947 whole entry, looked up): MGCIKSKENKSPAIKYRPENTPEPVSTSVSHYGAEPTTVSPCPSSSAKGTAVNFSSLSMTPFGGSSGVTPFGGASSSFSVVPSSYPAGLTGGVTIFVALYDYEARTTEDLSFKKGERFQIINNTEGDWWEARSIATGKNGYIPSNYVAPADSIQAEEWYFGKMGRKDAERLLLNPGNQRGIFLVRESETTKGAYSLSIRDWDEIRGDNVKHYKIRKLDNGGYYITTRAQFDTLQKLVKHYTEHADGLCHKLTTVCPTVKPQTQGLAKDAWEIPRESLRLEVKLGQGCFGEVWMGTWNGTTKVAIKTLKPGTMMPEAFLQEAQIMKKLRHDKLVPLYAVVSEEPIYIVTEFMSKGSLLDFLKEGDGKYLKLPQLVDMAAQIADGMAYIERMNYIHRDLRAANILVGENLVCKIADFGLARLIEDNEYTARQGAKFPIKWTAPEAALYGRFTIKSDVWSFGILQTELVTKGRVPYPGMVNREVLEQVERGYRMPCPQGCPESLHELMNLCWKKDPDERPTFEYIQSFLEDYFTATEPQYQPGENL
How it was run: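 ADP-Glo luminescence readout; final 4 nM Yes1, 0.1 mM ATP, 0.3 mg/mL poly(E4Y), Tris pH 7.5, MgCl2, DTT, Brij-35. 20 min compound preincubation, 60 min reaction at RT. Normalized to DMSO wells with and without enzyme.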

[19] = qHTS for small molecule inhibitors of Yes1 kinase: Counter Assay (AID 686950);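 further: no kinase present so only ADP-Glo detection of a fixed ADP amount is tested; luminescence from ADP-Glo reporting ADP in a fixed ATP and ADP mixture; series mostly up to about 77 µM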
How it was run: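 Enzyme-free detection counter-screen: compounds preincubated 20 min in buffer, then 0.08 mM ATP plus 0.02 mM ADP added for 60 min at room temperature; ADP-Glo luminescence. Buffer 50 mM Tris pH 7.5, 10 mM MgCl2, 150 mM NaCl; normalized to ATP+ADP and ATP-only controls.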

[20] = biological target: Ubiquitin carboxyl-terminal hydrolase 2 (Homo sapiens) (UniProt O75604); assay: qHTS for Inhibitors of Ubiquitin-specific Protease USP2a Using CHOP2 as the Reporter: K484 Substrate (AID 652173);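 further: cleavage of internally quenched K48 di-ubiquitin substrate measured as rising fluorescence over time; nearly all actives have a fitted effect of over 70% in size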
Chain of Ubiquitin carboxyl-terminal hydrolase 2 (Homo sapiens) (O75604 whole entry, looked up): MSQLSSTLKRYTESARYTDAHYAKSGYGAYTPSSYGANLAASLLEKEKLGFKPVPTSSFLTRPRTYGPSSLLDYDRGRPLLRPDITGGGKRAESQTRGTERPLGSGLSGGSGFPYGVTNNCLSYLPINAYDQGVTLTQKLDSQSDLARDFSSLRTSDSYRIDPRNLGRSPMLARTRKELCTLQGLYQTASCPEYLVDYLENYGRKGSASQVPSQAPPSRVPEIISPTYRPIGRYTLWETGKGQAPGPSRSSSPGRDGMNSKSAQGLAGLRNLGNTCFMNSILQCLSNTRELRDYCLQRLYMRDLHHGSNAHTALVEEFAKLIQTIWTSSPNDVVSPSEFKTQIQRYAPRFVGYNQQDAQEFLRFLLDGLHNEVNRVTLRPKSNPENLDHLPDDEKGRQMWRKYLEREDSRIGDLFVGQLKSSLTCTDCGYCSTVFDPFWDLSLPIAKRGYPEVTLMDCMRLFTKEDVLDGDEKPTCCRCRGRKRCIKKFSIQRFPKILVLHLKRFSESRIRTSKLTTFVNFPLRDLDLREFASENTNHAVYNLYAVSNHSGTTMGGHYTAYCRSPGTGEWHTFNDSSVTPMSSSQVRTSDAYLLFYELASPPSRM
How it was run: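 USP2 (dispensed at 5 nM) was pinned with compounds, then DiUb K48 internally quenched fluorescent substrate (dispensed at 100 nM) was added. The buffer was 20 mM Tris pH 8, 2 mM beta-mercaptoethanol and 0.05% CHAPS. Cleavage was read kinetically as rising fluorescence, Ex 525/Em 598.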

Structure (SMILES): COP(=S)(OC)Oc1ccc(SC)c(C)c1
- Potency [1]: inactive
- activation [2]: -1.52% and -0.273%
- activation [3]: -0.287% and 1.27%
- Potency [4]: inactive
- outcome [5]: inactive
- outcome [6]: inactive
- max response [7]: 6.43% and 7.61%
- Potency [8]: inactive
- outcome [9]: inactive
- outcome [10]: inactive
- max response [11]: -8.21% and -17%

Structure (SMILES): CC(C)(C)c1ccc(O)cc1
- Potency [1]: inactive
- activation [2]: -2.47%
- activation [12]: 0.343%
- outcome [9]: inactive
- max response [11]: -7.43%

Structure (SMILES): CN1C[C@H](C(=O)N[C@]2(C)O[C@@]3(O)[C@@H]4CCCN4C(=O)[C@H](Cc4ccccc4)N3C2=O)C=C2c3cccc4[nH]cc(c34)C[C@H]21
- Potency [1]: 37.6 µM (active)
- activation [2]: -2.39% and -2.48%
- Potency [13]: 11.9 µM (active)
- Potency [4]: 11.9 µM (active)
- activation [12]: 6.16% and 6.48%
- max response [7]: -3.76% and -6.49%
- outcome [9]: inactive
- outcome [10]: inactive
- max response [11]: -19% and -17.1%

Structure (SMILES): Nc1ccc([As](=O)(O)O)cc1
- Potency [1]: inactive
- activation [2]: -0.538%
- activation [3]: -0.596%
- max response [7]: -1.85%
- outcome [9]: inactive
- max response [11]: -9.13%

Structure (SMILES): NCCc1ccc(O)cc1
- Potency [1]: inactive
- activation [2]: -2.23%
- activation [3]: -0.88%
- Potency [4]: inactive
- outcome [5]: inactive
- activation [12]: -0.313%
- max response [7]: -1.42%
- Potency [8]: inactive
- outcome [14]: inactive
- outcome [15]: inactive
- outcome [16]: inactive
- outcome [17]: inactive
- outcome [9]: inactive
- outcome [10]: inactive
- max response [11]: 13.6%

Structure (SMILES): CC(C)NC(C)C
- Potency [1]: inactive
- activation [2]: -4.28%
- activation [3]: -1.54%
- outcome [5]: inactive
- activation [12]: -1.71%
- max response [7]: 0.708%
- Potency [8]: inactive
- outcome [9]: inactive
- outcome [10]: inactive
- max response [11]: -19.4%

Structure (SMILES): CCOC(=O)CC(SP(=S)(OC)OC)C(=O)OCC (stereo unspecified)
- Potency [1]: 48.6 µM (active)
- activation [2]: -1.29% and 0.916% and -0.523%
- activation [3]: -3.4% and -2.42%
- Potency [13]: inactive
- Potency [4]: inactive
- outcome [5]: inactive
- activation [12]: 1.62% and 10.4% and -0.452%
- max response [7]: -2.48% and 0.447% and -3.85%
- outcome [9]: inactive
- outcome [10]: inactive
- max response [11]: 25% and -5.73% and -3.35%

Structure (SMILES): Nc1nc(N)nc(NC2CC2)n1
- Potency [1]: inactive
- activation [2]: -0.84%
- activation [3]: -2.39%
- activation [12]: 0.42%
- max response [7]: -0.264%
- outcome [9]: inactive
- max response [11]: 14.5%

Structure (SMILES): O=P1(N(CCCl)CCCl)NCCCO1 (stereo unspecified)
- Potency [1]: inactive
- activation [2]: -1.12% and -2.77%
- activation [3]: -0.934% and -1.34%
- outcome [5]: inactive
- activation [12]: 0.318% and -1.16%
- max response [7]: 7.32% and -1.68%
- Potency [8]: inactive
- outcome [18]: inactive
- outcome [19]: inactive
- outcome [14]: inactive
- outcome [15]: inactive
- outcome [16]: inactive
- outcome [17]: inactive
- outcome [9]: inactive
- outcome [10]: inactive
- max response [11]: 1.71% and -4.84%

Structure (SMILES): COP(=S)(OC)Oc1cc(Cl)c(Cl)cc1Cl
- Potency [1]: 24.3 µM (active)
- activation [2]: -3.16%
- activation [3]: -1.3%
- activation [12]: 2.9%
- max response [7]: -0.715%
- outcome [9]: inactive
- max response [11]: -0.922%

Structure (SMILES): C[C@]12CCC(=O)C=C1CC[C@@H]1[C@@H]2CC[C@]2(C)C(=O)CC[C@@H]12
- Potency [13]: inactive
- Potency [4]: inactive

Structure (SMILES): C[C@]12CCC(=O)C=C1CC[C@@H]1[C@@H]2CC[C@@]2(C)[C@H]1CC[C@]2(C)O
- outcome [6]: inactive

Structure (SMILES): Cc1cc(NS(=O)(=O)c2ccc(N)cc2)no1
- outcome [20]: inactive
